Where “and” joins values, the source holds several entries; their conditions need not be identical. Equal values may be shown once. Read-outs that look alike come from different tables or passages of the source.
What was measured:
[1] = tested on: MAP4K3; conditions: concentration: 1 μM, replicates: in singlicate, n = 1
[2] = tested on: MAP4K4; conditions: concentration: 1 μM, replicates: in singlicate, n = 1
[3] = tested on: MAP4K5; conditions: concentration: 1 μM, replicates: in singlicate, n = 1
[4] = tested on: MAPKAPK2; conditions: concentration: 1 μM, replicates: in singlicate, n = 1
[5] = tested on: MAPKAPK5; conditions: concentration: 1 μM, replicates: in singlicate; n = 1
[6] = tested on: MARK1; conditions: concentration: 1 μM, replicates: in singlicate, n = 1
[7] = tested on: MARK2; conditions: concentration: 1 μM, replicates: in singlicate, n = 1
[8] = tested on: MARK3; conditions: concentration: 1 μM, replicates: in singlicate, n = 1
[9] = tested on: MARK4; conditions: concentration: 1 μM, replicates: in singlicate, n = 1
[10] = tested on: MAST1; conditions: concentration: 1 μM, replicates: in singlicate, n = 1
[11] = tested on: T1, MEK1; conditions: concentration: 1 μM, replicates: in singlicate, n = 1
T1 construct: gene MAP2K1

[12] = tested on: T2, MEK2; conditions: concentration: 1 μM, replicates: in singlicate, n = 1
T2 construct: gene MAP2K2

[13] = tested on: T3, MEK3; conditions: concentration: 1 μM, replicates: in singlicate, n = 1
T3 construct: gene MAP2K3

[14] = tested on: T4, MEK4; conditions: concentration: 1 μM, replicates: in singlicate, n = 1
T4 construct: gene MAP2K4

[15] = tested on: T5, MEK5; conditions: concentration: 1 μM, replicates: in singlicate, n = 1
T5 construct: gene MAP2K5

[16] = tested on: T6, MEK6; conditions: concentration: 1 μM, replicates: in singlicate, n = 1
T6 construct: gene MAP2K6

[17] = tested on: MELK; conditions: concentration: 1 μM, replicates: in singlicate, n = 1
[18] = tested on: MERTK; conditions: concentration: 1 μM, replicates: in singlicate, n = 1
[19] = tested on: MET; conditions: concentration: 1 μM, replicates: in singlicate, n = 1
[20] = tested on: T7, MINK; conditions: concentration: 1 μM, replicates: in singlicate, n = 1
T7 construct: gene MINK1
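Note: KINOMEscan kinase panel screen.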

## CCCCCc1nc2c(N)ncnc2n1CCCCC [SKF-97255]
[1]
  %Inh: 2%
[2]
  %Inh: 0%
[3]
  %Inh: 0%
[4]
  %Inh: 0%
[5]
  %Inh: 0%
[6]
  %Inh: 24%
[7]
  %Inh: 0%
[8]
  %Inh: 20%
[9]
  %Inh: 31%
[10]
  %Inh: 25%
[11]
  %Inh: 15%
[12]
  %Inh: 28%
[13]
  %Inh: 34%
[14]
  %Inh: 18%
[15]
  %Inh: 32%
[16]
  %Inh: 15%
[17]
  %Inh: 0%
[18]
  %Inh: 17%
[19]
  %Inh: 0%
[20]
  %Inh: 0%

## COc1cc2c(cc1OCCN1CCN(C)CC1)ncc1c3ccc(C#N)cc3[nH]c21
[1]
  %Inh: 12%
[2]
  %Inh: 59%
[3]
  %Inh: 22%
[4]
  %Inh: 0%
[5]
  %Inh: 0%
[6]
  %Inh: 7%
[7]
  %Inh: 29%
[8]
  %Inh: 0%
[9]
  %Inh: 0%
[10]
  %Inh: 97.2%
[11]
  %Inh: 34%
[12]
  %Inh: 80%
[13]
  %Inh: 9%
[14]
  %Inh: 0%
[15]
  %Inh: 99.9%
[16]
  %Inh: 11%
[17]
  %Inh: 51%
[18]
  %Inh: 0%
[19]
  %Inh: 0%
[20]
  %Inh: 93%

## NCCNS(=O)(=O)c1ccc(-c2ccnc3[nH]ccc23)cc1 [GSK977617]
[1]; 1 µM
  %Inh: 20% and 0%
[2]; 1 µM
  %Inh: 43% and 25%
[3]; 1 µM
  %Inh: 8% and 0%
[4]
  %Inh: 0%
[5]
  %Inh: 0%
[6]; 1 µM
  %Inh: 18% and 0%
[7]; 1 µM
  %Inh: 53% and 40%
[8]; 1 µM
  %Inh: 25% and 4%
[9]; 1 µM
  %Inh: 36% and 12%
[10]
  %Inh: 0%
[11]; 1 µM
  %Inh: 24% and 17%
[12]; 1 µM
  %Inh: 52% and 48%
[13]; 1 µM
  %Inh: 46% and 21%
[14]; 1 µM
  %Inh: 42% and 23%
[15]; 1 µM
  %Inh: 88% and 70%
[16]; 1 µM
  %Inh: 18% and 11%
[17]; 1 µM
  %Inh: 99.2% and 95.2%
[18]; 1 µM
  %Inh: 73% and 57%
[19]; 1 µM
  %Inh: 20% and 0%
[20]; 1 µM
  %Inh: 48% and 34%

## O=C1NC(=O)C(N2CCc3ccccc32)=C1c1cccc(Cl)c1 [SB-408010]
[1]
  %Inh: 20%
[2]
  %Inh: 0%
[3]
  %Inh: 0%
[4]
  %Inh: 3%
[5]
  %Inh: 0%
[6]
  %Inh: 4%
[7]
  %Inh: 0%
[8]
  %Inh: 0%
[9]
  %Inh: 0%
[10]
  %Inh: 0%
[11]
  %Inh: 0%
[12]
  %Inh: 0%
[13]
  %Inh: 0%
[14]
  %Inh: 0%
[15]
  %Inh: 0%
[16]
  %Inh: 0%
[17]
  %Inh: 0%
[18]
  %Inh: 0%
[19]
  %Inh: 0%
[20]
  %Inh: 0%

## O=C(NOCC1CC1)c1ccc(F)c(F)c1Nc1ccc(I)cc1Cl
[1]
  %Inh: 0%
[2]
  %Inh: 0%
[3]
  %Inh: 0%
[4]
  %Inh: 0%
[5]
  %Inh: 0%
[6]
  %Inh: 0%
[7]
  %Inh: 6%
[8]
  %Inh: 0%
[9]
  %Inh: 0%
[10]
  %Inh: 0%
[11]
  %Inh: 64%
[12]
  %Inh: 47%
[13]
  %Inh: 0%
[14]
  %Inh: 0%
[15]
  %Inh: 0%
[16]
  %Inh: 0%
[17]
  %Inh: 0%
[18]
  %Inh: 0%
[19]
  %Inh: 0%
[20]
  %Inh: 0%

## CC(C)(CN)c1nc(-c2ccc(Cl)c(O)c2)c(-c2ccncc2)[nH]1.O=C(O)C(F)(F)F [SB-477794]
[1]
  %Inh: 0%
[2]; 1 µM
  %Inh: 81% and 83%
[3]; 1 µM
  %Inh: 17% and 26%
[4]; 1 µM
  %Inh: 13% and 0%
[5]
  %Inh: 0%
[6]; 1 µM
  %Inh: 0% and 4%
[7]; 1 µM
  %Inh: 0% and 22%
[8]; 1 µM
  %Inh: 0% and 6%
[9]; 1 µM
  %Inh: 0% and 13%
[10]; 1 µM
  %Inh: 0% and 45%
[11]; 1 µM
  %Inh: 14% and 2%
[12]
  %Inh: 20%
[13]
  %Inh: 0%
[14]; 1 µM
  %Inh: 0% and 8%
[15]
  %Inh: 99.5%
[16]; 1 µM
  %Inh: 0% and 100%
[17]; 1 µM
  %Inh: 25% and 51%
[18]; 1 µM
  %Inh: 32% and 45%
[19]; 1 µM
  %Inh: 0% and 12%
[20]; 1 µM
  %Inh: 91.7% and 93.9%

## COc1cc2c(cc1OC[C@@H](O)CO)ncc1c3ccc(C#N)cc3[nH]c21
[1]
  %Inh: 20%
[2]
  %Inh: 27%
[3]
  %Inh: 3%
[4]
  %Inh: 0%
[5]
  %Inh: 0%
[6]
  %Inh: 0%
[7]
  %Inh: 10%
[8]
  %Inh: 0%
[9]
  %Inh: 0%
[10]
  %Inh: 62%
[11]
  %Inh: 45%
[12]
  %Inh: 42%
[13]
  %Inh: 0%
[14]
  %Inh: 0%
[15]
  %Inh: 99.9%
[16]
  %Inh: 0%
[17]
  %Inh: 31%
[18]
  %Inh: 0%
[19]
  %Inh: 0%
[20]
  %Inh: 91.9%

## COc1ccc(Nc2ncc(C#N)c(Nc3ccccc3C(N)=O)n2)cc1N1CCN(C)CC1.Cl [GSK1558669]
[1]
  %Inh: 99.8%
[2]
  %Inh: 96.8%
[3]
  %Inh: 99.3%
[4]
  %Inh: 0%
[5]
  %Inh: 0%
[6]
  %Inh: 99.3%
[7]
  %Inh: 99.9%
[8]
  %Inh: 89%
[9]
  %Inh: 98.7%
[10]
  %Inh: 91.8%
[11]
  %Inh: 85%
[12]
  %Inh: 92.6%
[13]
  %Inh: 89%
[14]
  %Inh: 92.5%
[15]
  %Inh: 100%
[16]
  %Inh: 79%
[17]
  %Inh: 100%
[18]
  %Inh: 100%
[19]
  %Inh: 92%
[20]
  %Inh: 98.7%

## Fc1ccc(-c2ncn(CCCN3CCOCC3)c2-c2cccnc2)cc1 [SB-211743]
[1]
  %Inh: 11%
[2]
  %Inh: 0%
[3]
  %Inh: 4%
[4]
  %Inh: 0%
[5]
  %Inh: 0%
[6]
  %Inh: 3%
[7]
  %Inh: 5%
[8]
  %Inh: 0%
[9]
  %Inh: 16%
[10]
  %Inh: 0%
[11]
  %Inh: 27%
[12]
  %Inh: 44%
[13]
  %Inh: 26%
[14]
  %Inh: 15%
[15]
  %Inh: 15%
[16]
  %Inh: 0%
[17]
  %Inh: 0%
[18]
  %Inh: 4%
[19]
  %Inh: 0%
[20]
  %Inh: 16%

## COc1ccc(S(=O)(=O)NC2CCN(c3cc(C)nc(Nc4cccc(C#N)c4)n3)CC2)cc1.O=C(O)C(F)(F)F [GSK1653539]
[1]
  %Inh: 0%
[2]
  %Inh: 0%
[3]
  %Inh: 0%
[4]
  %Inh: 0%
[5]
  %Inh: 0%
[6]
  %Inh: 0%
[7]
  %Inh: 12%
[8]
  %Inh: 0%
[9]
  %Inh: 0%
[10]
  %Inh: 0%
[11]
  %Inh: 0%
[12]
  %Inh: 0%
[13]
  %Inh: 0%
[14]
  %Inh: 0%
[15]
  %Inh: 1%
[16]
  %Inh: 0%
[17]
  %Inh: 0%
[18]
  %Inh: 0%
[19]
  %Inh: 0%
[20]
  %Inh: 0%
